From PubChem
In the library only some 17% were active in any assay of this set; here they are far more common.
TDP1 cell CPT – DT40-hTDP1 cell growth loss with CPT; chicken DT40 Tdp1-/-;hTDP1 cells + 20 nM CPT, ATP luminescence, 48 h; AID 686979; Potency, µM (top dose mostly 46.2 µM), for inactives: top-dose activity change, negative = growth inhibition, most hits filed as inhibitors; 420,000 tested, 12% active; further: on the % scale 0 is the no-effect control and ±100 the full control effect; nearly all actives have a fitted effect of over 55% in size
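Chicken DT40 Tdp1-/- cells complemented with human TDP1, 400 cells/well, exposed to compounds plus 20 nM camptothecin for at least 48 h at 37 C; viability read as ATP content by CellTiter-Glo luminescence.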
HT1080-NT tox – kills 2HG-producing HT-1080-NT fibrosarcoma cells | HT-1080-NT fibrosarcoma viability, CellTiter-Glo ATP luminescence, 48 h | Potency, µM (titrated, usually from 46.1 µM), for the others: top-dose activity, negative = less viability, hits mostly cytotoxic | 360,000 tested, 1.6% active | AID 686970;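 further: NT is the 2HG producing partner of a matched IDH1 knockdown line; 0% = DMSO-treated cells and -100% = media-only wells without cells; nearly all actives have a fitted effect of over 55% in size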
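Compounds were tested in concentration-response format on HT-1080-NT cells for 48 hours at 37 degrees C. Cell viability came from CellTiter-Glo luminescence; curves were classified by r2, response magnitude and activity.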
TGFb SMAD3 inh – blocks TGF-b signaling; Potency, µM (highest dose often 46.1 µM), without a hit: at the highest dose activity, negative = inhibition, hits mostly inhibitors; 410,000 tested, 1.2% active; HepG2 CAGA-GFP TGF-b/SMAD3 reporter, GFP fluorescence, 18 h; TGF-beta stimulated, 500 pg/mL final; further: on the % scale 0 is the no-effect control and ±100 the full control effect; nearly all actives have a fitted effect of over 65% in size
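TGF-beta reporter screen: HEPG2 CAGA-GFP, 1% FBS, 500 pg/mL TGF-beta final, 18 h; per-cell GFP summed per well; curves fitted and categorized by class.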
HepG2 viability – HepG2 cytotoxicity, counter-screen for TGF-b inhibitors; Potency, µM (doses to about 46.1 µM), without a hit: at the highest dose activity change, negative = cytotoxicity, most hits filed as cytotoxic; 410,000 tested, 0.76% active; HepG2 CAGA-GFP viability, ATP luminescence, 18 h
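CellTiter-Glo luminescence gave cytotoxicity after 18 hours at 37 degrees C. The cells were HepG2 CAGA-GFP in 1% FBS DMEM, stimulated with 500 pg/mL TGF-beta after compound addition. %Activity was normalised to no-cell wells (complete cell-killing) and DMSO (no toxicity), and curves were fitted and classified.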
DT40 TDP1 no CPT – qHTS for Inhibitors of human tyrosyl-DNA phosphodiesterase 1 (TDP1): qHTS in cells in absence of CPT. DT40 Tdp1-/- hTDP1 cells, no CPT, ATP luminescence, 48 h. Potency, µM (series often up to 46.2 µM), for inactives: at the highest dose activity change, negative = growth inhibition, hits mostly inhibitors. 420,000 tested, 15% active. AID 686978, 2013; further: on the % scale 0 is the no-effect control and ±100 the full control effect; nearly all actives have a fitted effect of over 55% in size
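Stably hTDP1-transfected Tdp1-null chicken DT40 cells were treated with library compounds minus camptothecin and grown for at least 48 hr at 37 °C, after which cellular ATP was quantified by luminescence.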
HT1080 IDH1KD tx – kills HT-1080 cells with IDH1 knockdown; AID 686971; HT-1080 IDH1 knockdown viability, ATP luminescence, 48 h; Potency, µM (doses to about 46.1 µM), without a hit: at the highest dose activity, negative = toxicity, usual class: cytotoxic; 360,000 tested, 2% active;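 further: 0% = DMSO wells and -100% = cell-free medium wells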
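HT-1080-IDH1KD cells (IDH1 knocked down), 750/well in RPMI with 5% FBS, treated with compound 48 h at 37 degrees C. Viability by CellTiter-Glo luminescence, normalised to DMSO and no-cell wells; concentration-response curves classed.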
The depositor's hits bear a star; ? = inconclusive; . = no result given; ! = not confirmed by another sample; [ ] = remark or other dose. The call rests on the fitted dose curve; in most records, active means well fitted curve in the direction sought with a large enough effect; inconclusive means small, poorly fitted or top-dose-only effect, or another doubt; inactive means no such curve, though single readings can be large; an effect the other way counts as inactive or inconclusive. Potency means the concentration at half of the fitted maximal effect.

SMILES	TDP1 cell CPT	HT1080-NT tox	TGFb SMAD3 inh	HepG2 viability	DT40 TDP1 no CPT	HT1080 IDH1KD tx
O=C(Cc1ccc([N+](=O)[O-])cc1)N1N=C(c2ccncc2)CC1(O)C(F)(F)F (stereo not drawn)	20.6µM*	5.4%	4.2%	-2.7%	?	7.6%
O=S1(=O)CCOC[C@H](CC2CCCCC2)N1Cc1ccccc1	?	17.4%	?	-2.3%	?	4.4%
c1ccc(-c2nc(-n3ccnc3)nc(-n3ccnc3)n2)cc1	20.6µM*	-6.0%	0.0%	-30.0%	10.3µM*	-24.5%
CCOc1ccc(CNS(=O)(=O)c2ccc(-c3cc(C(F)(F)F)on3)s2)cc1	?	.	-17.7%	-0.4%	-30.0%	.
O=C(Nc1ccc(Cl)cc1)Nc1ccon1	18.4µM*	-12.5%	-7.6%	-10.9%	14.6µM*	-18.8%
O=S(=O)(Nc1nc2ccccc2nc1Nc1ccc2c(c1)OCO2)c1ccc(F)cc1	18.4µM*	3.6%	-0.1%	21.8%	13µM*	0.9%
O=C1c2cccc3cccc(c23)C(=O)N1CCN1CCN(C(=S)Nc2ccc(Cl)cc2)CC1	?	0.1%	-16.2%	0.7%	?	3.6%
COc1ccc(-c2n[nH]c(C)c2-c2ccc(Cl)cc2)c(O)c1	-29.2%	20.6µM*	?	-83.3%	?	20.6µM*
CCN1CCc2c(sc(-n3cccc3)c2C(C)NC(=O)Nc2ccccc2C)C1 (stereo not drawn)	?	.	?	-16.0%	23.1µM*	.
O=C(NC(=S)N1CCOCC1)c1cc2ccccc2o1	6.51µM*	-9.4%	-8.0%	-7.8%	11.6µM*	9.1%
Cc1ccccc1C(O)c1ccncc1 (stereo not drawn)	-3.3%	23.8%	-3.1%	17.8µM*	-2.2%	4.5%
O=C(OCC(=O)N1CCc2ccccc21)[C@@H]1CC(O)CN1S(=O)(=O)c1ccccc1[N+](=O)[O-] (stereo partly drawn)	20.6µM*	-1.2%	0.0%	-23.3%	18.4µM*	11.3%
O=C(C=Cc1ccccc1)c1ccc([N+](=O)[O-])cc1	?	?	?	-46.9%	18.4µM*	?
CNC(=O)C1CCC(Cn2c(=O)c3sccc3n(CC(=O)NCc3cccc(OC)c3)c2=O)CC1 (stereo not drawn)	-6.3%	.	2.6%	-14.7%	-12.3%	.
Cc1nn(-c2ccccc2)c(N)c1Sc1ccccc1[N+](=O)[O-]	?	-8.0%	-6.7%	-26.8%	16.4µM*	-15.1%
COc1ccc(-c2csc3ncnc(N4CCN(c5ccccc5Cl)CC4)c23)cc1	?	-1.7%	?	-20.4%	?	?
Cc1oc2cc3oc(=O)c(CCC(=O)NCCCN4CCCC4=O)c(C)c3cc2c1C	14.6µM*	1.3%	-24.4%	-1.4%	?	0.2%
O=C(NC(=S)Nc1cc([N+](=O)[O-])ccc1O)c1cccnc1	20.6µM*	-10.9%	-29.8%	-19.6%	25.9µM*	-10.4%
Cc1ccc(C(=O)N/N=C\c2ccc(-c3ccc([N+](=O)[O-])cc3)o2)cn1	-0.5%	-5.2%	-2.4%	9.2%	?	0.4%
COc1ccc(CCNC(=O)c2ccc(CS(=O)(=O)Cc3ccc(C)cc3)o2)cc1OC	?	8.8%	-3.0%	-52.2%	23.1µM*	-3.9%
COc1ccc(Cn2c(C(=O)O)c(CNCCc3ccccc3Cl)c3ccc(C)cc32)cc1	?	.	?	-31.3%	?	.
CCN1C(=O)N[C@@H](c2ccccc2)[C@@H](C(=O)OC)[C@H]1C	-18.0%	-0.4%	-5.3%	4.3%	-0.8%	6.7%
COc1ccc(N2CCN(c3oc(Cc4cccc5ccccc45)nc3C#N)CC2)cc1	?	5.5%[9.24 µM]	-2.8%	-1.8%	6.51µM*	0.1%
O=C(NC(=S)Nc1ccccn1)c1cccc([N+](=O)[O-])c1	?	22.9%	-0.4%	4.3%	18.4µM*	16.9%
Cc1ccc(CCNC(=O)CNC(=O)c2cccs2)cc1	5.6%	3.8%	-3.5%	-22.7%	-13.9%	7.6%
SMILES	TDP1 cell CPT	HT1080-NT tox	TGFb SMAD3 inh	HepG2 viability	DT40 TDP1 no CPT	HT1080 IDH1KD tx
COc1ccc(C)cc1NC(=O)NC(C)c1c(-n2cccc2)sc(C)c1C (stereo not drawn)	?	.	.	-25.5%	?	.
COc1ccc(C2CC(=O)C=C(NCCC(C)C)C2)cc1 (stereo not drawn)	?	-15.7%	3.9%	-4.3%	14.6µM*	-9.3%
O=c1cc(-c2ccc(O)cc2)oc2cc(OC3OC(CO)C(O)C(O)[C@H]3O[C@@H]3OC[C@@](O)(CO)C3O)cc(O)c12 (stereo partly drawn)	7.8%	.	.	.	-1.2%	.
CCOC(=O)C1CCCN(C(=O)c2cc(COc3ccc(C)nc3)on2)C1 (stereo not drawn)	?	-10.2%	-16.4%	12.1%	?	-9.1%
CCOCCCNC(=O)NC(CCC(C)C)c1c(-n2cccc2)sc2c1CCN(C)C2 (stereo not drawn)	16.4µM*	.	6.6%	-1.0%	16.4µM*	.
c1ccc(-c2ccc(N3CC4(CCNCC4)C3)cc2)cc1	4.11µM*	.	.	.	2.59µM*	.
COC(=O)CSCc1nc(-c2ccc(C(=O)OC)cc2)oc1C	-10.0%	.	-2.0%	-4.9%	0.1%	.
COc1ccc(CC(=O)NCCS(=O)(=O)N2CCN(c3ccccc3OC)CC2)cc1	29.1µM*	-11.8%	2.9%	12.2%	?	-10.6%
C/C(=N\NC(=O)c1cc(-c2ccncc2)nc2ccccc12)c1ccc(N2CCOCC2)cc1	?	20.6µM*	0.4%	-4.3%	?	10.3µM*
O=C(c1ccc(-c2cccc(C(F)(F)F)c2)o1)N1CCN(c2ccccc2)CC1	-2.3%	2.0%	-15.8%	3.2%	-4.9%	1.8%
COc1ccc(C(=O)N2CCC3(CCCN(c4ccc(-c5ccccc5)cc4)C3)CC2)cc1	-19.3%	.	.	.	?	.
